The record followed here is PubChem BioAssay AID1745848 (National Center for Advancing Translational Sciences (NCATS), 2022).

Values joined by “and” are separate entries in the source; they are usually repeats but may differ in a detail not shown here. Equal values may be shown once. Among all 2,100 compounds or so, about 940 (45%) were called active. About 48% were inconclusive and are not listed. So high a share suggests a set chosen from earlier hits. The list shows a part of the results. Values without a mark were called inactive. Calls follow the shape of the dose curve; as a rule, active = well fitted inhibition curve with a large enough effect; inconclusive = small, poorly fitted or top-dose-only effect; inactive = no such curve, though single readings can be large or run the other way.
Potency is read from the fitted curve at half-maximal effect.

This experiment in a line: Confirmatory qHTS for Inhibitors of ATXN expression. Also: nearly all actives have a fitted effect of over 65% in size.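 As to activity change, negative = inhibition: 0% = DMSO vehicle wells and -100% = medium-only wells without cells.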 As to conditions: ATXN2-luciferase reporter cells, luminescence, 24 h; series mostly up to 11.5 µM; activity change, negative = inhibition: at the top concentration. In outline: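 A titration, incubated 24 h with reporter cells expressing ATXN2-luciferase. Luminescence (SteadyGlo) gives ATXN2 expression, multiplexed GF-AFC fluorescence gives viability; normalised to DMSO and medium-only wells.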
As to `Cc1ccc(-c2nc3ccc(Cl)cn3c2CC(C)(C)C)cc1`, the “activity change, negative = inhibition” value was -10.7%. For `CC(C)[C@H](CO)Nc1nc(NCc2ccc(S(N)(=O)=O)cc2)c2ncn(C(C)C)c2n1`, the Potency is 2 µM (active). Still for that read-out and setting: the result for `COc1cccc(-c2ccc(NC(=O)C3CCCN(Cc4cnn(C(C)C)c4)C3)cc2)c1` (stereo unspecified) reads 3.16 µM (active); that for `Cc1ccccc1C(=O)N1CCN(c2ccc(NC(=O)c3ccc4c(c3)OCCO4)cc2)CC1`, 3.98 µM (active). On to `Cn1c(CO)cnc1S(=O)(=O)Cc1ccc([N+](=O)[O-])cc1`, for which the “activity change, negative = inhibition” value is -3.34% [at 57.5 µM].

Take `O=C(N/N=C/c1cc([N+](=O)[O-])ccc1O)c1ccc(COc2ccc3c(c2)CCC3)o1`: the Potency is 3.55 µM (active). Still for that read-out and setting: next, `Cc1ccc(CN2CCC(c3cc(-c4ccc(Cl)cc4)n[nH]3)CC2)cc1`: 28.2 µM (active). Take `COc1ccc(S(=O)(=O)N(C)C)cc1NC(=O)C1CCN(c2ncnc3sc(C)c(C)c23)CC1`: the Potency was 22.4 µM (active). As to `Cc1c(C(=O)Nc2nonc2-c2ccc(F)cc2)oc2ccc(F)cc12`, the Potency is 25.1 µM (active). Same read-out and setting: the result for `Cc1ccc(C(NC(=O)C2CCN(Cc3ccc(Cl)c(Cl)c3)CC2)c2ccccn2)cc1` (stereo unspecified) reads 28.2 µM (active). As for `Cc1nnc(N/N=C/c2ccccn2)[nH]c1=O`, the Potency is 1.41 µM (active). Consider `O=C(Nc1cccc2c1CCCC2)c1cc([N+](=O)[O-])ccc1Cl`, for which the Potency is 15.8 µM (active). For `CC(O)(c1ccccc1)c1nc(-c2ccncc2)cs1` (stereo unspecified), the “activity change, negative = inhibition” value was 7.8%. As for `Cc1cc(SCC(=O)N/N=C/c2ccc(O)cc2O)nc2ccccc12`, the Potency is 11.2 µM (active).

For `COc1cccc2c1C(=O)c1c(O)c3c(c(O)c1C2=O)C[C@](O)(C(C)=O)C[C@H]3O[C@@H]1C[C@@H](N)[C@@H](O)[C@@H](C)O1`, the Potency was 0.282 µM (active). Still for that read-out and setting: the result for `O=c1c2ccc(Cl)cc2nc(-c2cccc(C(F)(F)F)c2)n1O` reads 2.51 µM (active).

With `CC(C)(O)C#Cc1ccc([C@@H]2C[C@H]3CN(c4ccccc4)C(=O)[C@]34CCCN24)s1`, the Potency is 5.01 µM (active). Same read-out and setting: next, `Cc1ccc(C)c(S(=O)(=O)N2CCN(Cc3ccc(O)c4ncccc34)CC2)c1`: 3.16 µM (active). For the compound `Cc1ccc2nc(NNC(=O)c3ccc(S(=O)(=O)N4CCc5ccccc5C4)cc3)sc2c1`, the Potency is 2.51 µM (active).

`CC(=O)Oc1ccc(N(C(C)=O)S(=O)(=O)c2ccc(C)cc2)c2ccccc12`: the Potency is 3.16 µM (active). Consider `COc1ccc(-c2cc(C3CCN(c4ccc(C(C)=O)cc4[N+](=O)[O-])CC3)[nH]n2)cc1`, for which the Potency is 15.8 µM (active). Same read-out and setting: the result for `CCC1=C(CC2NCCc3ccccc32)CC2c3cc(OC)c(OC)cc3CCN2C1` (stereo unspecified) reads 8.91 µM (active); that for `CC(C)(C)c1cc(C(=O)NN)n(Cc2ccc(Cl)cc2Cl)n1`, 15.8 µM (active); that for `CN(C)CCNc1ncnc2c1sc1nc(N3CCCC3)c3c(c12)CC(C)(C)OC3`, 25.1 µM (active).

For `Cc1ccc(CN2CCSc3ccc(C(=O)NC4CCN(Cc5ccccc5)CC4)cc32)cc1`, the Potency is 3.16 µM (active). The same measure, in the same setting: the result for `C=CCn1c(COc2ccccc2)nnc1SC(C)C(=O)N/N=C/c1cc(Cl)ccc1O` (stereo unspecified) reads 3.98 µM (active); that for `O=C(Nc1nc(NC(=O)c2ccco2)n(-c2ccccc2)n1)c1ccccc1`, 3.16 µM (active). Regarding `NC(=Nc1nc(-c2ccccn2)cc2ccccc12)c1ccccn1`, the Potency is 0.0562 µM (active). As for `C[n+]1c2cc(N)ccc2cc2ccc(N)cc21`, the Potency was 4.47 µM (active) and 3.55 µM (active). On the same count and under the same terms, next, `CCc1cc2c(N3CCN(c4nnc(CC)s4)CC3)ncnc2s1`: 3.55 µM (active); `Cn1cc(SCC(=O)Nc2nc3ccccc3s2)c2ccccc21`: 3.16 µM (active). Take `Cc1cc(OCc2nc(N)nc(N)c2-c2ccc(Cl)c(Cl)c2)ccc1[N+](=O)[O-]`: the Potency was 2.51 µM (active). With `CC(C)(C)c1ccc(CC(=O)N2CCC2(C)C(=O)Nc2cnc3ccccc3c2)cc1` (stereo unspecified), the “activity change, negative = inhibition” value is -28.3%. Still for that read-out and setting: the result for `COc1ccc(N2C3=C(CC4=C2CC(C)(C)CC4=O)C(=O)CC(C)(C)C3)cc1` reads 0.241%.

For `Cc1cc2oc3ccc(NCCC4CCCN4C)cc3c(=O)c2cc1C` (stereo unspecified), the Potency was 31.6 µM (active). Same read-out and setting: next, `Oc1ccc(CN2CCC(Cc3ccccc3)CC2)c2cccnc12`: 0.891 µM (active); `Cc1ccc2nc(N(CCCN(C)C)C(=O)c3ccc(S(=O)(=O)N4CCCCCC4)cc3)sc2c1`: 3.16 µM (active).

Turning to `CC(C)C(=O)NC(c1ccccc1)c1cc([N+](=O)[O-])c2cccnc2c1O` (stereo unspecified), the Potency was 10 µM (active). Still for that read-out and setting: the result for `Cc1cc(C(=O)N/N=C/c2cc(Br)ccc2OC(=O)c2ccccc2Cl)n[nH]1` reads 3.98 µM (active); that for `CC(C)CCn1c(N)c(S(=O)(=O)c2cccs2)c2nc3ccccc3nc21`, 3.16 µM (active); that for `CNc1ccccc1C(=O)OC(C)C(=O)Nc1ccc(Cl)cn1` (stereo unspecified), 2 µM (active). Same read-out and setting: the result for `CCCCCn1c(CN2CCN(c3cccc(Cl)c3)CC2)nc2c1c(=O)[nH]c(=O)n2C` reads 25.1 µM (active). On the same count and under the same terms, the result for `Oc1ccc(Cc2ccccc2)c2cccnc12` reads 10 µM (active); that for `Cc1ccc(OCC(O)Cn2c(=N)n(CCN3CCCCC3)c3ccccc32)cc1` (stereo unspecified), 14.1 µM (active).

For `CCc1cc(-c2[nH]ncc2-c2ccc(OC)cc2)c(O)cc1O`, the Potency was 3.98 µM (active). `CCCOc1ccc(C(=O)C(CN2CCOCC2)c2ccccc2)cc1` (stereo unspecified): the Potency was 25.1 µM (active).

For `CCCCn1c(/C=N/Nc2nc3ccccc3[nH]2)nc2ccccc21`, the “activity change, negative = inhibition” value was -15.3%.

`COc1ccc(NS(=O)(=O)c2ccc(C(=O)Nc3c(C)n(C)n(-c4ccccc4)c3=O)cc2)cc1`: the “activity change, negative = inhibition” value is -4.47%. `C/C(=N\NC(=O)C1CCCN(S(=O)(=O)c2ccccc2)C1)c1ccccn1` (stereo unspecified): the Potency is 0.794 µM (active). For the compound `Cc1ccc(CN2CC(C(=O)Nc3ncc(C)s3)CC2=O)cc1` (stereo unspecified), the Potency is 1.78 µM (active).

With `N#Cc1c(NCCN)nc(-c2ccco2)c2c1CCCC2`, the Potency is 25.1 µM (active).
